Compounds with a hit are over-represented: about 3.9% of the library has one in this group of screens.
Wnt bcat act – Wnt/beta-catenin pathway activators, primary screen, cell-based, plate reader, single point | Wnt/beta-catenin reporter cell assay, activator | activation, % at 9.35 µM | 300,000 tested, 1.2% active | AID 743398, 2014; in the data active means activation above about 30%, passing the limit was not always enough;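 further: 0% = neutral control wells and 100% = positive control wells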
HSF1 inhib – HSF1 inhibitors in luciferase reporter cells, primary screen, cell-based, NIH3T3, luminescence; NIH3T3-HGL HSE-luciferase, MG132-induced, luminescence 8 h; stronger effect = lower value; activity change, negative = inhibition, % at 7.5 µM (by protocol); 300,000 tested, 0.77% active;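 active means more than half of replicate wells show activity change below -50%, luminescence cut by over half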;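 further: luciferase reports HSF-1 transcriptional activity via heat shock element; 0% = median of DMSO wells and -100% = zero luminescence signal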
MITF act – activators of MITF-driven TRPM1 promoter reporter, primary screen, cell-based, SK-MEL-5, luciferase, single point | SK-MEL-5 TRPM1-promoter luciferase, 24 h; % of positive control, neutral wells = 0 | activation, % at 12.5 µM | 300,000 tested, 0.75% active;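 active means mean activation of at least 80% with every replicate also reaching 80%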;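 further: 0% = neutral control wells and 100% = parthenolide positive control wells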
HSF-1 act – HSF-1 activators, primary screen, NIH3T3-HGL cells, MG132 stress, luminescence, single point; NIH3T3-HGL HSF-1 luciferase reporter, 8 h; 100% = twice DMSO control signal; activation, % at 9 µM; 300,000 tested, 1.7% active; AID 504408, 2011;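 active means mean replicate activation of at least 50% with a set share of replicates each reaching 50%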;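 further: 0% = median of the neutral control wells and 100% = twice that signal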
esBAF inh – Bmi1 luciferase reporter increase in mESCs, primary screen, esBAF inhibitor project, mouse ES cells, Bmi1 luciferase knock-in, single point; 24 h; 100% = twice the neutral-well signal; reporter increase, % at 12.5 µM; 350,000 tested, 2% active; AID 602393, 2012; in the data active means activation above about 40%;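 further: 0% = median of the plate's neutral control wells and 100% = double that signal; a rise in the Bmi1 reporter signal indicates esBAF inhibition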
* = called active by the depositor.

`Cc1ccc(S(=O)(=O)N2CCN(C(=O)CSc3ccc(Cl)cc3)CC2)cc1` gave Wnt bcat act -2.5, HSF1 inhib 26.2, MITF act -4.9, HSF-1 act 74.5* and esBAF inh 8.3.
O=C(Nc1ccc(N2C(=O)C3C4C=CC(C4)C3C2=O)cc1)Nc1nncs1 (configuration not stated) was read as Wnt bcat act -2.0, HSF1 inhib -85.8*, MITF act 4.3, HSF-1 act -88.6 and esBAF inh 1.7.
CC(O)CNCCCOc1ccc(Cl)cc1C(C)(C)C (configuration not stated) was read as Wnt bcat act -2.2, HSF1 inhib -65.7*, MITF act 5.9 and HSF-1 act -72.8.
`O=C(N/N=C/c1cccc(Cl)c1)c1c(O)c2c([nH]c1=O)CCCC2` gave Wnt bcat act 5.6, HSF1 inhib -16.7, MITF act 27.3, HSF-1 act -25.0 and esBAF inh -0.9.
`CCOC(=O)c1ccc(N2C(=O)CC(N3CCC(Nc4ccc(F)cc4)CC3)C2=O)cc1` (configuration not stated) gave HSF1 inhib 22.7, MITF act -12.4, HSF-1 act 57.9* and esBAF inh 2.6.
For Cc1nn(C)cc1NC(=O)C[C@@H]1CC[C@@H]2[C@H](COc3ccc(NC(=O)C4CCC4)cc3C(=O)N2C)O1 the results were esBAF inh 0.9.
For CCCC(=O)Nc1nc(-c2ccc(Cl)s2)cs1 the results were Wnt bcat act 3.0, HSF1 inhib 3.4, MITF act 7.9 and HSF-1 act 13.8.
Screening CCn1c(=O)cc(SCC(=O)N2CCN(c3ccccn3)CC2)c2ccccc21 returned HSF1 inhib 7.0, MITF act 2.7, HSF-1 act 29.6 and esBAF inh -8.9.
For COc1ccc(Cn2c(CCC(=O)O)nc3cccnc32)cc1 the results were HSF1 inhib -1.5, MITF act -1.3, HSF-1 act 17.4 and esBAF inh 4.4.
CCOC(=O)c1ccc(N2C(=O)CC(N3CCN(Cc4ccccc4)CC3)C2=O)cc1 (configuration not stated) was read as HSF1 inhib -4.0, MITF act -3.2, HSF-1 act 3.3 and esBAF inh -3.2.
C[C@@H]1CCCCO[C@H](CN(C)S(=O)(=O)c2cccs2)[C@@H](C)CN([C@@H](C)CO)C(=O)c2cc(NC(=O)Nc3ccccc3)ccc2O1 was read as esBAF inh -7.4.
`CCn1c(=O)cc(SCC(=O)N2CCN(c3ccccc3F)CC2)c2ccccc21` gave Wnt bcat act 2.0, HSF1 inhib 16.5, HSF-1 act 54.2* and esBAF inh -5.5.
`S=c1[nH]nc(-c2cnccn2)n1-c1ccccc1` gave HSF1 inhib -66.9*, MITF act -0.6, HSF-1 act -74.5 and esBAF inh -9.4.
`Nc1nc2ccccc2n1/N=C/c1ccc([N+](=O)[O-])s1` gave HSF1 inhib 57.5, MITF act -65.9 and HSF-1 act 99.2*.
`COCCNC(=S)NC(=O)c1ccc(C(C)(C)C)cc1` gave Wnt bcat act 18.5, HSF1 inhib 7.5, MITF act 87.1*, HSF-1 act 7.5 and esBAF inh 32.8.
`CNC(=O)C[C@H]1CC[C@H]2[C@H](COc3ccc(NC(=O)Nc4c(C)noc4C)cc3C(=O)N2C)O1` gave esBAF inh -1.4.
Screening Cc1cccc(OCc2nc(-c3nonc3N)no2)c1C returned Wnt bcat act 62.2*, MITF act inconclusive and esBAF inh inconclusive.
For COCC(=O)N1C[C@H](C)[C@@H](OC)CN(C)C(=O)c2cc(NC(=O)c3cnccn3)ccc2OC[C@H]1C the results were esBAF inh -3.3.
`Cc1ccc(NC(=O)c2ccc3snnc3c2)cc1C` gave Wnt bcat act 21.0, HSF1 inhib 27.4, MITF act 63.5, HSF-1 act 9.8 and esBAF inh inconclusive.
For Cc1nc2cc(-c3ccccc3)sc2c(=O)n1N the results were Wnt bcat act 0.8, HSF1 inhib -53.0*, MITF act -90.6 and HSF-1 act -58.2.
Screening C[C@H]1CN([C@@H](C)CO)C(=O)c2cc(NS(=O)(=O)c3cccs3)ccc2O[C@H]1CN(C)C(=O)Nc1ccccc1 returned esBAF inh -6.5.
COc1c(C(=O)NNC(=O)c2ccccc2Cl)csc1Br was read as Wnt bcat act 41.0*, HSF1 inhib 15.6 and HSF-1 act 30.2.
For CCn1c(-c2cccs2)nc2ccccc21 the results were Wnt bcat act 3.9, HSF1 inhib 3.5, MITF act 30.0, HSF-1 act 14.4 and esBAF inh 10.4.
For COc1ccc(C(=O)Nc2ccc(Cl)cn2)cc1Cl the results were Wnt bcat act inconclusive, HSF1 inhib 18.8, MITF act inconclusive, HSF-1 act 33.4 and esBAF inh 68.8*.
For CCOc1cc(C(c2c(C)[nH][nH]c2=O)c2c(C)[nH][nH]c2=O)cc(Br)c1OC the results were Wnt bcat act 2.6, HSF1 inhib -69.5*, MITF act 6.9, HSF-1 act -75.8 and esBAF inh -3.8.
For COc1ccc(NC(=O)CN(C)C(=O)C2(c3ccccc3)CCCC2)cc1 the results were Wnt bcat act -1.7, MITF act -39.9 and esBAF inh 55.2*.
For CC[C@@]1(O)C(=O)OCc2c1cc1n(c2=O)Cc2cc3c(N)cccc3nc2-1 the results were Wnt bcat act -17.9, HSF1 inhib 23.1, MITF act -80.4, HSF-1 act 50.4* and esBAF inh -74.2.
For c1ccc(Nc2c(-c3ccco3)nc3ccccn23)cc1 the results were Wnt bcat act 5.2, HSF1 inhib 43.8, MITF act -2.5 and HSF-1 act 80.5*.
`O=c1oc(-c2ccccc2)cc(Cl)c1Cl` gave Wnt bcat act 2.5, HSF1 inhib 308.8, MITF act -45.3, HSF-1 act 454.7* and esBAF inh -15.8.
For c1ccc2[nH]c(-c3ccncc3)nc2c1 the results were Wnt bcat act 2.0, HSF1 inhib 8.5, MITF act 41.3 and HSF-1 act 11.5.
`C/C(=N/NC(=O)c1cccs1)c1cccc(NC(=O)C2CC2)c1` gave HSF1 inhib 29.6, MITF act 21.9, HSF-1 act 32.8 and esBAF inh 37.9.
`O=C(COC(=O)C1CCC1)c1c[nH]c2ccccc12` gave Wnt bcat act -1.8, HSF1 inhib -2.9, MITF act -11.8, HSF-1 act 7.6 and esBAF inh -0.4.
Screening COc1ccc(/C(N)=N/OC(=O)C2CCCCC2)cc1OC returned Wnt bcat act 25.6, HSF1 inhib 21.2, MITF act 88.1*, HSF-1 act 46.3 and esBAF inh 51.3*.
`CSc1sc(C(=O)O)c2c1C(=O)CC(C)(C)C2` gave Wnt bcat act -1.1, HSF1 inhib 1.8, MITF act 3.9, HSF-1 act -10.1 and esBAF inh 12.4.
Screening O=C(Cc1ccccc1)NC(NC(=O)Cc1ccccc1)c1cccc([N+](=O)[O-])c1 returned Wnt bcat act -5.4, HSF1 inhib -4.8, MITF act 12.5 and HSF-1 act -6.9.
Screening Cc1ccc(C(=O)/C=C/c2ccc3c(c2)OCO3)o1 returned Wnt bcat act 11.3, HSF1 inhib 40.9, MITF act 19.8, HSF-1 act 59.5* and esBAF inh 12.5.
